Data on seven molecules can be found in PubChem BioAssay (Tox21).

Values without a mark were called inactive. Results filed as inconclusive are left out. The source made the active and inactive calls. Unless noted, calls follow the shape of the dose curve; as a rule, active = well fitted curve in the direction sought with a large enough effect in the repeat runs; inconclusive = weak or mixed curves; inactive = no such curve, though single readings can be large; an effect the other way counts as inactive or inconclusive.

The nature of test [1]: qHTS assay to identify small molecule antagonists of the estrogen related receptor (ERR) signaling pathway from Tox21 library - cell viability counter screen (AID 1224834). Also: nearly all actives have a fitted effect of over 30% in size. Also: potency is read from the fitted curve at half-maximal effect. In outline:
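Cytotoxicity of test substances is gauged in the same ERR cells used for the antagonist screen, after 17.5 h of compound treatment at 37 C, by CellTiter-Fluor fluorescence measured after 30 min.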

In test [2] the target is Luciferin 4-monooxygenase (Photinus pyralis) (UniProt P08659). Nature of the test: qHTS assay to identify small molecule inhibitors of firefly luciferase (AID 1224835). Also: nearly all actives have a fitted effect of over 25% in size. Also: potency is read from the fitted curve at half-maximal effect. In outline:
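Quantitative HTS format; KM concentrations of both substrates. Purified P. pyralis FLuc activity quantified from luminescence images.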
For orientation: In qHTS, concentration-response curves come from the screen itself.

Test [3] can be described thus: qHTS assay to identify small molecule agonists of the constitutive androstane receptor (CAR) signaling pathway - cell viability counter screen (AID 1224836). Also: nearly all actives have a fitted effect of over 45% in size. Also: potency is read from the fitted curve at half-maximal effect. In outline: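 Viability read-out: CellTiter-Fluor fluorescence after 23 h compound exposure at 37 C/5% CO2 in double-stable HepG2-CYP2B6-hCAR cells, with PK11195 present at 0.75 uM final; compounds tested in 15-point titration.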

A short description of test [4]: qHTS assay to identify small molecule antagonists of the constitutive androstane receptor (CAR) signaling pathway - cell viability counter screen (AID 1224837). Also: nearly all actives have a fitted effect of over 45% in size. Also: potency is read from the fitted curve at half-maximal effect. In outline:
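Multiplexed cytotoxicity read-out for the CAR antagonist screen: double-stable HepG2-CYP2B6-hCAR cells co-treated with 50 nM CITCO (final) and compound over 15 concentrations, incubated 23 hr, then assessed by CellTiter-Fluor fluorescence.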

In test [5] the target is Nuclear receptor subfamily 1 group I member 3 (Homo sapiens) (UniProt Q14994). Briefly: qHTS assay to identify small molecule antagonists of the constitutive androstane receptor (CAR) signaling pathway (AID 1224838). Also: nearly all actives have a fitted effect of over 40% in size. In outline:
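Compounds were titrated across 15 concentrations onto HepG2 cells double-stably expressing hCAR and a CYP2B6-2.2kb reporter, together with 50 nM CITCO (final). After 24 h at 37 C, luciferase activity was measured by luminescence.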

Test [6] has the same target. Nature of the test: qHTS assay to identify small molecule agonists of the constitutive androstane receptor (CAR) signaling pathway (AID 1224839). Also: nearly all actives have a fitted effect of over 15% in size. Also: potency is read from the fitted curve at half-maximal effect.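 As to activation: HepG2 cells stably carrying human CAR and a CYP2B6 luciferase reporter.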 In outline:
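Luminescence read-out (ONE-Glo, 30 min, room temperature) from double-stable HepG2-CYP2B6-hCAR cells exposed 24 h to 15-point compound series in presence of 0.75 uM PK11195 final.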

Test [7] can be described thus: qHTS assay to identify small molecule antagonists of the estrogen related receptor signaling pathway with the pleiotropic PPARgamma coactivator (PGC) from Tox21 10K library - cell viability counter screen (AID 1224840; active = well fitted cell-killing curve with a large enough effect in the repeat runs, not every such curve was filed as active; also: nearly all actives have a fitted effect of over 40% in size). In outline: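 Step one, plate 2,000 PGC/ERR cells per well; step two, incubate 6 h at 37 C/5% CO2; step three, pin-transfer compounds; step four, incubate 17.5 h; step five, add CellTiter-Fluor and read fluorescence after 30 min.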

Test [8] is described as follows: qHTS assay to identify small molecule antagonists of the estrogen related receptor signaling pathway with the pleiotropic PPARgamma coactivator (PGC) from Tox21 10K library (AID 1224841; call rule not given here; also: actives are mostly falling curves and most rising ones were filed inactive; nearly all actives have a fitted effect of over 50% in size). In outline:
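Antagonism in this quantitative HTS is taken from loss of luciferase signal in PGC/ERR cells. Cells (2,000/well) are treated with compounds in DMSO after a 6 h settling period and read by One-Glo luminescence after 18 h.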

A short description of test [9]: qHTS assay to identify small molecule agonists of the estrogen related receptor signaling pathway with the pleiotropic PPARgamma coactivator (PGC) from Tox21 10K library (AID 1224842). Also: nearly all actives have a fitted effect of over 15% in size. Also: potency is read from the fitted curve at half-maximal effect. In outline:
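PGC/ERR reporter cells (NTP line) were seeded 2,000 per well, rested 6 h at 37 C/5% CO2, then pin-dosed with compounds in DMSO for 18 h at 37 C; luciferase read by One-Glo luminescence after 30 min at room temperature.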

The nature of test [10]: qHTS assay to identify small molecule agonists of the hypoxia (HIF-1) signaling pathway - cell viability counter screen (AID 1224844; calls by dose curve; also: nearly all actives have a fitted effect of over 50% in size). In outline:
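Tox21 10K compounds were added to HRE-bla ME-180 cells (0.5% dialyzed FBS) and incubated 17 hrs at 37C; ATP-based CellTiter-Glo luminescence then reported cell viability in the same wells.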

Test [11] in a line: qHTS assay to identify small molecule agonists of H2AX (AID 1224845; active = well fitted activation curve with a large enough effect in the signal ratio in the repeat runs, not every such curve was filed as active; the % refers to the signal ratio). In outline: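 Wild-type CHO-K1 cells plated overnight, then exposed 3 hr at 37C to compounds at 15 concentrations (0.76% DMSO). Lysed, then HTRF anti-pH2AX(S139)-cryptate/anti-H2AX-d2 detection after 24 hr at room temperature; emissions 665 and 620 nm.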
The nature of test [12]: qHTS assay to identify small molecule agonists of the hypoxia (HIF-1) signaling pathway (AID 1224846; active = well fitted activation curve with a large enough effect in the signal ratio in the repeat runs, not every such curve was filed as active; the % refers to the signal ratio). In outline: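 Steps: seed ME-180 HRE-bla cells (2,000/well, 0.5% dialyzed FBS); incubate 5 hrs at 37C; pin-transfer compounds or DMSO; incubate 17 hrs; add LiveBLAzer B/G substrate CCF4-AM; measure reporter activation by FRET.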
Test [13] can be described thus: qHTS assay to identify small molecule agonists of H2AX - cell viability counter screen (AID 1224847; calls by dose curve; also: top concentration of the series differs between compounds; nearly all actives have a fitted effect of over 30% in size). In outline:
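CHO-K1 wt, 1000 cells/well, o/n 37C; cpds 15 conc, 3 h 37C, 0.76% DMSO; CellTiter-Glo, 30 min RT, luminescence.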

Test [14] in a line: qHTS assay to identify small molecule antagonists of the estrogen related receptor (ERR) signaling pathway from Tox21 library (AID 1224848). Also: nearly all actives have a fitted effect of over 50% in size. In outline:
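Screening used an ERR reporter line supplied by NTP, exposed for 18 h at 37 C to library compounds delivered in DMSO. Signal was luciferase luminescence developed with ONE-Glo at room temperature for 30 min.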

A short description of test [15]: qHTS assay to identify small molecule agonists of the estrogen related receptor (ERR) signaling pathway from Tox21 library (AID 1224849; calls by dose curve; also: nearly all actives have a fitted effect of over 15% in size). As to conditions: ERR reporter cell line, ONE-Glo luciferase, 18 h; at 92.4 µM (top of the series) unless noted. In outline:
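Agonist signal is luciferase luminescence from an ERR reporter cell line treated 18 h at 37 C with DMSO-dissolved compounds, read 30 min after ONE-Glo addition at room temperature.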

The nature of test [16]: qHTS RealTime-Glo MT Cell Viability Assay in HEK293 cells - 32 hour (AID 1224868). Also: top concentration of the series differs between compounds; nearly all actives have a fitted effect of over 50% in size. In outline: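 Luminescence generated by NanoLuc from substrate produced by living HEK293 cells served as the viability signal. Each value reflects the reading at its stated time point during continuous 40 h compound exposure at 37 C.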
The nature of test [17]: A CellTox Green Cytotoxicity Assay to monitor cytotoxicity in HEK293 cells - 0 hour (AID 1224869). Also: nearly all actives have a fitted effect of over 50% in size. Also: potency is read from the fitted curve at half-maximal effect. In outline:
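Cytotoxicity was tracked continuously in HEK293 cells by a DNA-binding dye excluded from viable cells. Compounds were transferred in DMSO 5 h after seeding; fluorescence was recorded at intervals up to 40 h.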

For test [18], the target named is Thyrotropin receptor (Homo sapiens) (UniProt P16473). Nature of the test: qHTS assay to identify small molecule agonists of the thyroid stimulating hormone receptor (TSHR) signaling pathway (AID 1224843; calls by dose curve; also: nearly all actives have a fitted effect of over 45% in size). In outline: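 Cell line HEK293 with TSHR; density 800/well. Exposure 30 min RT. Readout HTRF cAMP (cAMP-d2/anti-cAMP-cryptate), 1 h RT before reading.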
Test [19] is described as follows: qHTS RealTime-Glo MT Cell Viability Assay in HepG2 cells - 40 hour (AID 1224870). Also: nearly all actives have a fitted effect of over 50% in size. In outline:
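HepG2 cells mixed with RealTime-Glo MT reagents (NanoLuc plus cell-permeant prosubstrate) were seeded at 600 cells/well, incubated 5 h at 37 C/5% CO2, then pinned with compounds in DMSO; nonlytic luminescence tracked viability during 40 h treatment.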

Test [20] in a line: qHTS RealTime-Glo MT Cell Viability Assay in HepG2 cells - 24 hour (AID 1224867). Also: nearly all actives have a fitted effect of over 50% in size. In outline:
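Tox21 10K library screened in qHTS format on HepG2 cells carrying RealTime-Glo reagents. Compounds were added after a 5 h preincubation, and the luminescent signal from continuous culture was measured repeatedly during 40 h treatment.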
% is scaled to controls: 0 for no effect and ±100 for the full control effect.

Luciferin 4-monooxygenase (Photinus pyralis), sequence (P08659 whole entry, looked up): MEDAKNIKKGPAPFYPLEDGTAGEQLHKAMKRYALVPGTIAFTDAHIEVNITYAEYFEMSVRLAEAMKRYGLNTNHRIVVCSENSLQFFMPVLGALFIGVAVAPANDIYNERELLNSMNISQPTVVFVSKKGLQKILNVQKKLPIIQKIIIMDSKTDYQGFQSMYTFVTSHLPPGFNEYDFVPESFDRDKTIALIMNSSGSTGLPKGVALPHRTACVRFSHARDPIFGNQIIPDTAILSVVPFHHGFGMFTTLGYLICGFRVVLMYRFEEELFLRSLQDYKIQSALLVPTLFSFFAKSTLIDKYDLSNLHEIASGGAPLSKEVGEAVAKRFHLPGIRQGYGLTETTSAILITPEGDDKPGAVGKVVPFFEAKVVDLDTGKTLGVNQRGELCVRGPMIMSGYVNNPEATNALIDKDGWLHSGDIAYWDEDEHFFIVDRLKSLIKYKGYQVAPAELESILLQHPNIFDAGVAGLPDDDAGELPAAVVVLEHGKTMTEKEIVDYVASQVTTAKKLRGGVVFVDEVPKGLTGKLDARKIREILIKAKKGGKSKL
Thyrotropin receptor (Homo sapiens), sequence (P16473 whole entry, looked up): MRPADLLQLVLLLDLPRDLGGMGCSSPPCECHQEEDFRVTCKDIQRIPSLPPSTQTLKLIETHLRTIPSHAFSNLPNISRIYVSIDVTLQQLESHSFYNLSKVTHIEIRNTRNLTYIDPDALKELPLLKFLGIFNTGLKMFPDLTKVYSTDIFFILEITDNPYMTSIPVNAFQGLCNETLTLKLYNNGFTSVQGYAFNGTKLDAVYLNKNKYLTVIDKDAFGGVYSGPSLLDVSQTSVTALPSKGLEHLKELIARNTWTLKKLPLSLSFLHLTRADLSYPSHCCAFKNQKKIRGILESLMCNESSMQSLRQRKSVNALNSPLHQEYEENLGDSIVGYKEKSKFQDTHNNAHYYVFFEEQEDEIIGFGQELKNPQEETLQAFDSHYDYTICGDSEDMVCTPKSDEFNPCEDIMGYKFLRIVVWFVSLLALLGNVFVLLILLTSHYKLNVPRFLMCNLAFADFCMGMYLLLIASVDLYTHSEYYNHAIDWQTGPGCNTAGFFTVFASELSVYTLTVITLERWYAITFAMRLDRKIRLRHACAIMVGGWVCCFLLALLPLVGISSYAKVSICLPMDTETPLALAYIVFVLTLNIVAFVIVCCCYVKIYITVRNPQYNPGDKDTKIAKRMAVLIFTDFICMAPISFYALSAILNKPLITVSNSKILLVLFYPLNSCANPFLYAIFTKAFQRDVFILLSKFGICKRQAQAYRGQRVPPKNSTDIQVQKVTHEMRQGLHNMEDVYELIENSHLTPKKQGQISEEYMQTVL
Nuclear receptor subfamily 1 group I member 3 (Homo sapiens), sequence (Q14994 whole entry, looked up): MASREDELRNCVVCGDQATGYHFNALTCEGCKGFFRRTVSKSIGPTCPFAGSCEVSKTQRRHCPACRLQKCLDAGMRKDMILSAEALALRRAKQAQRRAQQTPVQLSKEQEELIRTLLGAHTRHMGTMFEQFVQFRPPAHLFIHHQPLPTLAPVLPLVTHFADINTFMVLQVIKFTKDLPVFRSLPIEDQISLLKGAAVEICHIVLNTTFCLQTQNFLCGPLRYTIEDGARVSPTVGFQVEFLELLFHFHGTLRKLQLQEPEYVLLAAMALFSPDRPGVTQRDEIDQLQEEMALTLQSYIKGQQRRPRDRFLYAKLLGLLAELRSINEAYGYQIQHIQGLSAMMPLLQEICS

For the molecule `Cn1cnc2c(F)c(Nc3ccc(Br)cc3Cl)c(C(=O)NOCCO)cc21`, the Potency entry in test [1], in test [2], in test [3], in test [4], in test [5] and in [6] was “inactive” in each case. The Potency entry in [7], in test [8], in [9], in [10], in test [11] and in test [13] was “inactive” in each case. The Potency entry in test [14], in test [16] and in [17] was “inactive” in each case. The outcome in [12] was inactive. In addition, in [15], the activity change, positive = activation is -7.67% [at 42.5 µM].

Regarding `CCOc1ccc2nc(N)sc2c1`, the Potency result in test [1], in [3], in test [4], in test [5], in test [7] and in [8] was “inactive” each time. Further, the Potency entry in [18], in [10], in test [14], in test [16], in test [17] and in test [19] was “inactive” in each case. Moreover, the Potency in test [2] was 19.9 µM (active); in [6], 21.5 µM (active); in test [9], 27.1 µM (active). Also, the molecule was classed as inactive in test [12]. Besides, in test [15], the activity change, positive = activation is 78% (active).

On to `O=C1CCC(C2CCCCC2)CC1`, for which the Potency result in test [1], in [2], in test [3], in test [4], in test [5] and in test [6] was “inactive” throughout. Also, the Potency entry in test [7], in test [8], in test [9], in test [18], in test [10] and in test [11] was “inactive” each time. In addition, the Potency entry in test [13], in [14], in test [20] and in test [19] was “inactive” each time. In addition, the molecule was classed as inactive in [12]. The activity change, positive = activation in test [15] is -9.72%. For the same molecule, the Potency in [17] was 43.6 µM (active).

`Cc1cc2c(s1)Nc1ccccc1N=C2N1CCN(C)CC1`: the Potency in test [1] was 5.96 µM (active); in test [3] it was 8.41 µM (active); in test [4], 3.35 µM (active). In addition, the Potency entry in [2], in test [5], in test [6], in [7], in test [8] and in [9] was “inactive” throughout. In addition, the Potency result in test [10], in [11], in test [13], in test [14], in [20] and in [16] was “inactive” throughout. Also, the Potency result in [17] and in test [19] was “inactive” each time. In addition, the call in test [12] was inactive. Besides, in [15], the activity change, positive = activation is -1.9% [at 42.5 µM].

With `Cc1cccc(C)c1NC(=O)CN1CCCCCC1`, the Potency entry in test [1], in test [2], in [3], in test [4], in test [5] and in test [6] was “inactive” each time. In addition, the Potency entry in [7], in test [8], in test [9], in test [10], in [11] and in [13] was “inactive” each time. Further, the Potency result in test [14], in [16], in [17] and in test [19] was “inactive” each time. Further, in [12], the outcome was inactive. For the same molecule, the activity change, positive = activation in test [15] is 0.669% [at 42.5 µM].

Consider `Cc1ncc(CO)c(CN)c1O`, for which the Potency result in [1], in [2], in test [3], in test [4], in [5] and in [6] was “inactive” throughout. The Potency result in test [7], in test [8], in test [9], in test [10], in test [11] and in [13] was “inactive” in each case. Besides, the Potency entry in test [14], in test [20], in test [16] and in test [17] was “inactive” each time. Also, the molecule was classed as inactive in test [12]. Moreover, in test [15], the activity change, positive = activation was 4.27% [at 42.5 µM].

For `O=c1[nH]cnc2c1ncn2[C@@H]1O[C@H](CO)[C@@H](O)[C@H]1O`, the Potency entry in test [1], in [2], in test [3], in test [4], in [5] and in [6] was “inactive” each time. Also, the Potency result in test [7], in test [8], in [9], in test [18], in [10] and in test [11] was “inactive” each time. Moreover, the Potency result in test [13], in test [14], in [20], in test [16], in test [17] and in [19] was “inactive” each time. In addition, the molecule was classed as inactive in test [12]. In addition, the activity change, positive = activation in test [15] was 2.74% [at 42.5 µM].
